CYP2C19 act = cytochrome P450 2C19 (human) activation. P33261. recombinant CYP2C19, luciferin-H EGE luminescence; active compounds read high; 0 = fully inhibited enzyme, 1 = untreated enzyme. activation factor at 5 µM. 96,000 tested, under 10 active;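 active means activation factor of at least 2 at 5 µM in the primary screen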
Target sequence (P33261 whole entry, looked up): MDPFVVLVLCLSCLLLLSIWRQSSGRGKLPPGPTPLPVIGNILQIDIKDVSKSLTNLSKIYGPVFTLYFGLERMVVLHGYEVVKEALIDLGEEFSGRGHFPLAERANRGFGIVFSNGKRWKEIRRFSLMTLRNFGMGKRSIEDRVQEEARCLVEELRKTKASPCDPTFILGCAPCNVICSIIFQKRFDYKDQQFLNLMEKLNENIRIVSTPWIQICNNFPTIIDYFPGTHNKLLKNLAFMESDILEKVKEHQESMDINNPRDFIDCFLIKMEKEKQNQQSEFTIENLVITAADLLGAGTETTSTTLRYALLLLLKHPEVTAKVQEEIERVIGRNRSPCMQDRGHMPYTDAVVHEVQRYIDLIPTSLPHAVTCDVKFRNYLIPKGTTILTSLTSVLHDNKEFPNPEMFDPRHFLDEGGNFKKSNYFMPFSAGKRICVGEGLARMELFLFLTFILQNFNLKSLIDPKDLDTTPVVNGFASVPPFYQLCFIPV
CYP2C9 activ = increases human cytochrome P450 2C9 activity; activation factor at 5 µM; P11712; recombinant CYP2C9, luciferin-H conversion, luminescence; active compounds read high; factor 1 = untreated enzyme, 0 = blocked; 96,000 compounds, 1.4% hits;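 active means activation factor of 2 or more for CYP2C9 at a 5 µM dose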
CYP2C19 inh = human CYP2C19 inhibition. inhibition, % at 5 µM. P33261. 96,000 compounds, 21% hits. CYP2C19 Supersomes, luciferin-H EGE luminescence, 30 min;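 active means CYP2C19 inhibition above a set limit at 5 µM in the primary screen, cut at about 50% in these data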
CYP2C9 inhib = inhibitors of human CYP2C9; 96,000 compounds, 20% hits; AID 777; CYP2C9 Supersomes, luciferin-H conversion, luminescence; inhibition, % at 5 µM;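 active means blocking of liver enzyme CYP2C9 beyond about 50% at 5 µM, limit read from the data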
Mac1 fbg inh = CD11b/CD18-fibrinogen binding inhibition; P05107+P11215; K562 CD11b/CD18 adhesion to fibrinogen, ATPlite luminescence; Mn2+ added to activate the integrin; inhibition, % at 10 µM; 93,000 compounds, 0.54% hits; AID 1497;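 active means primary inhibition of 50% or more at 10 µM, then 40% or more on retest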
Mac1 fbg enh = enhancers of human CD11b/CD18 binding to fibrinogen; activation, % at 10 µM; P05107+P11215; K562 CD11b/CD18 adhesion to fibrinogen, ATPlite luminescence; 93,000 compounds, 0.07% hits;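 active means 10 µM primary screen giving 50% or more activity, confirmed by 40% or more on retest at that dose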
Each line names hits and unclear results; the compound was inactive in the other large screens. A selection: hits, their analogues and other compounds. The true share with any hit is near 28%.

O=c1c(Sc2ccccc2)c(C(F)(F)F)[nH]n1-c1ccccc1	CYP2C9 inhib 97, Mac1 fbg inh 56
CC(C)C1NC(=S)N(Cc2ccccc2)C1=O (centres undefined)	CYP2C19 inh 58 (no result: Mac1 fbg inh, Mac1 fbg enh)
O=C(CSc1ncn[nH]1)Nc1ccccc1Sc1ccccc1	CYP2C19 inh 87
CCOC(=O)c1ccccc1NC(=O)CSc1nnc(Cc2cccn2C)n1-c1ccc(C)cc1	CYP2C19 inh 56, CYP2C9 inhib 89
Cc1ccc(S(=O)(=O)Nc2cc(C(C)C)c(O)cc2C)cc1	CYP2C19 inh 84
O=C(CSc1nnc(CN2CCCCC2)n1-c1ccccc1)c1ccc2c(c1)OCO2	none (no result: CYP2C19 act, CYP2C9 activ, CYP2C19 inh, CYP2C9 inhib)
Cc1c(Cl)cccc1NC(=O)c1cccc(OC(F)F)c1	CYP2C19 inh 72
O=C(NCc1ccc2c(c1)OCO2)C1CCCN1C(=O)Nc1ccccc1 (centres undefined)	none
CCS(=O)(=O)N1CCC(C(=O)NCCCN2CCCC2)CC1	none (no result: Mac1 fbg inh, Mac1 fbg enh)
O=C(Cc1c(F)c(F)c(F)c(F)c1F)OC12CC3CC(C1)C(=O)C(C3)C2	CYP2C19 inh 72
CC(C)Cn1c(-c2ccc(F)cc2)n[nH]c1=S	CYP2C19 inh 86 (no result: Mac1 fbg inh, Mac1 fbg enh)
Cc1cc(C)c2c(=O)[nH]c(SCC(=O)c3ccc(C(C)C)cc3)nc2n1	CYP2C9 inhib 51
CCOC(=O)C1CCN(C(=O)Cc2cccs2)CC1	CYP2C19 inh 59
O=C(CSc1nc(Nc2ccccc2)nc(N2CCOCC2)n1)Nc1ccccc1Cl	CYP2C19 inh 95, CYP2C9 inhib 97
Cc1c(C(=O)OC(C)C)[nH]c2c1C(=O)CCC2	none
CNc1ccc(C(O)(C(F)(F)F)C(F)(F)F)cc1C(O)(C(F)(F)F)C(F)(F)F	CYP2C19 inh 75, CYP2C9 inhib 53
COC(=O)C1=C(C)N=C2SC(C)C(=O)N2C1/C=C/c1ccccc1OC (centres undefined)	CYP2C19 inh 81, CYP2C9 inhib 63
Cc1oc2c(C)c3oc(=O)c4c(c3cc2c1C)CCCC4	CYP2C19 inh 96, CYP2C9 inhib 50
COc1ccccc1CNC(=O)c1ccccc1N	CYP2C19 inh 53
CC1=NNC(=O)C1C(c1ccccc1)C(C#N)C#N (centres undefined)	none
O=C(Nc1ccc(Cl)cc1)N1CCC(c2nc(-c3ccc(F)cc3)no2)CC1	none
O=C(Cc1ccccc1)NCC(=O)OCC(=O)c1cccs1	none
O=C(CSc1nnc(Cc2ccccc2)o1)Nc1ccc(Br)cn1	none
COc1cccc(/C=C2\N=C(SC)SC2=O)c1OC	none
O=C1NC(c2ccccc2)(C(F)(F)F)SC2=NCCCN12 (centres undefined)	CYP2C19 inh 68
COc1ccc(OC)c(CCNC(=O)CS(=O)(=O)Cc2nc(-c3ccccc3C)oc2C)c1	CYP2C19 inh 66
CCCCN1CC(C(=O)NCc2ccc(C)cc2)CC1=O (centres undefined)	none
CN(c1ccccc1)S(=O)(=O)c1cccc(C(=O)N2CCN(c3ccccn3)CC2)c1	CYP2C19 inh 79, CYP2C9 inhib 88
CCc1nc2ccccc2n1Cc1cc(=O)n2cc(C)ccc2n1	none
COC(=O)CC1Oc2ccccc2N(Cc2ccccc2)C1=O (centres undefined)	CYP2C19 inh 89.5, CYP2C9 inhib 54.7
O=C(CCc1ccccc1)Nc1ccccc1[N+](=O)[O-]	none (no result: CYP2C19 act, CYP2C9 activ, CYP2C19 inh, CYP2C9 inhib)
CCc1ccc(C(=O)CSc2nc3ccccc3c(=O)[nH]2)cc1	none
CCOC(=O)CSc1nc2c(cnn2-c2ccc(C)cc2)c(=O)[nH]1	none (no result: Mac1 fbg inh, Mac1 fbg enh)
COc1ccc(C(C)NC(=O)C2CCCO2)cc1OC (centres undefined)	none
CC(C)(C)c1cc(C(=O)N/N=C/c2ccc(F)cc2)n(-c2ccccc2)n1	CYP2C9 inhib 65
COc1cc(OC)c(OC)cc1CN1CCc2ccccc2C1	CYP2C19 inh 52
O=c1oc2ccccc2cc1NCc1ccccc1O	CYP2C19 inh 59
CN(c1ccccc1)S(=O)(=O)c1ccc(NC(=S)NC(=O)c2ccccc2)cc1	CYP2C9 inhib 70
C=COCCNC(=O)C1CC(=O)N(c2ccc(C)cc2)C1 (centres undefined)	none
C=CCc1ccc(OCCOc2cccc3ccc(C)nc23)c(OC)c1	CYP2C9 activ 2.1 (no result: Mac1 fbg inh, Mac1 fbg enh)
Cc1ccccc1-c1nc2ccccc2c(=O)n1C1CCS(=O)(=O)C1 (centres undefined)	CYP2C19 inh 88
CCN(CC)c1ccc(NC(=O)COC(=O)c2ccc3ccccc3n2)cc1	none
CC(C)=CCCC(C)CN(C)CCc1ccccn1 (centres undefined)	none
COc1ccc(C(c2nnnn2Cc2cccs2)N2CCN(c3ccc(F)cc3)CC2)cc1OC (centres undefined)	none
CC1(C(=O)N(c2ccccc2)C(C(=O)NC2CCCC2)c2ccccn2)CC(=O)N=C2C=CC=CN21 (centres undefined)	none
CC(=O)Nc1cc(C(=O)OCC(=O)c2ccc(Cl)cc2Cl)ccc1C	CYP2C9 activ 2 (no result: Mac1 fbg inh, Mac1 fbg enh)
COc1ccccc1NC(=O)CSc1nnnn1C	none
Cc1ccc(Cc2cnc(NC(=O)/C(C#N)=C/c3ccc(-c4ccccc4[N+](=O)[O-])o3)s2)cc1	CYP2C9 inhib 54
O=C1c2ccccc2C(=O)N1CCCCCc1nc(-c2ccccc2)no1	none
Cc1ccc(S(=O)(=O)Cc2ccc(C(=O)N3CCN(c4ccc(F)cc4)CC3)o2)cc1	CYP2C9 inhib 74
COc1ccc(CCNc2oc(-c3cccc4ccccc34)nc2P(=O)(OC)OC)cc1OC	none (no result: CYP2C19 act, CYP2C9 activ, CYP2C19 inh, CYP2C9 inhib)
COC(=O)c1ccc(OCC(O)CN(CC(C)C)CC(C)C)cc1 (centres undefined)	CYP2C19 inh 74, CYP2C9 inhib 71
Cc1cc(NS(=O)(=O)Cc2ccccc2)no1	none
O=C(Nc1ccc(N2CCCCC2)c(Cl)c1)c1ccc(N2CCOCC2)c([N+](=O)[O-])c1	CYP2C19 inh 52 (no result: Mac1 fbg inh, Mac1 fbg enh)
CC(Sc1ccc(Cl)cc1)C(=O)NCc1cccnc1 (centres undefined)	CYP2C19 inh 50.7
Cc1ccc(C(=O)CSc2cc(C)nc(SCC(=O)c3ccccc3)n2)cc1	CYP2C9 inhib 73
CCOc1ccc(S(=O)(=O)N2Cc3ccccc3CC2C(=O)NCCCn2ccnc2)cc1 (centres undefined)	CYP2C19 inh 99.7, CYP2C9 inhib 96.7
COC(=O)c1ccccc1NC(=S)NC(=O)c1cccc2ccccc12	none
COc1cccc(Oc2ccc(N)cn2)c1	none (no result: Mac1 fbg inh)
COc1cc(C(=O)NC2=NCCS2)ccc1OCc1c(C)noc1C	CYP2C9 inhib 60
CCn1c(-c2cc(Cl)ccc2OC)n[nH]c1=S	none
COc1cccc(C2CC(c3ccc(C(C)C)cc3)n3nc(N)nc3N2)c1 (centres undefined)	none
